Results filed as inconclusive are left out. Values without a mark were called inactive. Calls of active or inactive are those of the source. Calls come from the whole dose curve; as a rule, active = well fitted inhibition curve with a large enough effect; inconclusive = small, poorly fitted or top-dose-only effect; inactive = flat fitted curve, though single readings scatter.

The test system of the assay is Zika virus NS2B-NS3 protease. In words: Primary screen GU AMC qHTS for Zika virus inhibitors (AID 1347154).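 Note: 0% = no-inhibitor control and -100% = no-enzyme control; nearly all actives have a fitted effect of over 70% in size.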 The note with it: Zika NS2B-NS3 unlinked protease, AMC fluorogenic substrate; series mostly up to 54.1 µM; activity change, negative = inhibition: at the top concentration. A digest of the protocol:
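Unlinked Zika NS2B hydrophilic domain–NS3 protease complex at 25 nM in 10 mM Tris-HCl pH 8.0, 0.01% Tween 20, with an AMC peptide substrate. Fluorescence change (340/450 nm) over 15 min at room temperature, normalized to controls, fitted to 4-parameter Hill.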
(In general: Quantitative high-throughput screening tests each substance at several concentrations.)
`CC(=O)N[C@H]1[C@H]([C@H](O)[C@H](O)CO)OC(C(=O)O)=C[C@@H]1N=C(N)N`: the “activity change, negative = inhibition” value is 3.3%.

For the compound `OCc1ccc(Cl)cc1Cl`, the “activity change, negative = inhibition” value is -3.48%.

Turning to `O=C(CCBr)N1CCN(C(=O)CCBr)CC1`, the “activity change, negative = inhibition” value was -0.152%.

As for `Cc1cc(C)nc(NS(=O)(=O)c2ccc(N)cc2)n1`, the “activity change, negative = inhibition” value is 0.367%.

On to `Cc1c(NC(C)C)c(=O)n(-c2ccccc2)n1C`, for which the “activity change, negative = inhibition” value is -5.25%.

As for `C=CCN1C[C@H](C(=O)N(CCCN(C)C)C(=O)NCC)C[C@@H]2c3cccc4[nH]cc(c34)C[C@H]21`, the Potency result is “inactive”.

For the compound `Cc1c(C(=O)NCCO)[n+](=O)c2ccccc2n1[O-]`, the “activity change, negative = inhibition” value was -5.63%.

As for `CC(=O)NCc1c(I)c(NC(C)=O)c(I)c(C(=O)O)c1I`, the “activity change, negative = inhibition” value was -3.69%.

For `CC(C)=CCC[C@@](C)(O)[C@H]1CC=C(C)CC1`, the “activity change, negative = inhibition” value is 0.714%.

Take `NCc1ccc(S(N)(=O)=O)cc1`: the “activity change, negative = inhibition” value is 0.561%.

As for `O=C(O)Cc1ccc(CCNS(=O)(=O)c2ccc(Cl)cc2)cc1`, the “activity change, negative = inhibition” value is -0.329%.

With `Cc1ccc(S(=O)(=O)NC(=O)NC2CCCCCCC2)cc1`, the “activity change, negative = inhibition” value is 1.13%.

Consider `NCC1CCC(C(=O)Oc2ccc(CCC(=O)O)cc2)CC1` (configuration not stated), for which the “activity change, negative = inhibition” value is 3.28%.

As for `C[N+]1(C)CCCC(OC(=O)C(O)(c2ccccc2)c2ccccc2)C1` (configuration not stated), the “activity change, negative = inhibition” value was -2.33%.

For the compound `COc1cc(O)cc(O)c1`, the “activity change, negative = inhibition” value was -3.89%.

With `C[n+]1ccccc1/C=N/O`, the “activity change, negative = inhibition” value is -0.102%.

For the compound `COc1ccc(NS(=O)(=O)c2ccc(N)cc2)nn1`, the “activity change, negative = inhibition” value was -2.86%.

As to `C=CCNC(N)=S`, the “activity change, negative = inhibition” value was 1.33%.

For the compound `CCCCCOC(=O)Nc1nc(=O)n([C@@H]2O[C@H](C)[C@@H](O)[C@H]2O)cc1F`, the “activity change, negative = inhibition” value was -3.55%.

As for `O=C(O)c1ccccc1C(=O)Nc1ccc(S(=O)(=O)Nc2nccs2)cc1`, the “activity change, negative = inhibition” value was -2.27%.

`CC(=O)N(CC(O)CN(C(C)=O)c1c(I)c(C(=O)NCC(O)CO)c(I)c(C(=O)NCC(O)CO)c1I)c1c(I)c(C(=O)NCC(O)CO)c(I)c(C(=O)NCC(O)CO)c1I` (configuration not stated): the “activity change, negative = inhibition” value is -5.77%.

Regarding `CC(C)NC[C@@H](O)COc1ccc(CC(N)=O)cc1`, the “activity change, negative = inhibition” value was -3.99%.

`CC(=O)N[C@@H](Cc1ccc(O)cc1)C(=O)O`: the “activity change, negative = inhibition” value is 1.49%.

In the case of `O=C(c1ccccc1)C(O)c1ccccc1` (configuration not stated), the “activity change, negative = inhibition” value is -3.72%.

Turning to `NS(=O)(=O)c1ccc(NC(=O)CCC(=O)O)cc1`, the “activity change, negative = inhibition” value is 4.14%.

With `Cc1onc(-c2ccccc2)c1-c1ccc(S(N)(=O)=O)cc1`, the “activity change, negative = inhibition” value is -2%.

`NC(N)=NS(=O)(=O)c1ccc(N)cc1`: the “activity change, negative = inhibition” value is -1.46%.

As for `COC(=O)N/N=C/c1c[n+]([O-])c2ccccc2[n+]1[O-]`, the “activity change, negative = inhibition” value was -10.9%.

For the compound `O=C(O)CNC(=O)c1ccccc1I`, the “activity change, negative = inhibition” value was -1.3%.

Take `OC[C@@H](O)[C@@H](O)[C@H](O)[C@H](O)CO`: the “activity change, negative = inhibition” value was -1.78%.

Take `CCCCCCCCCCCCCCCCCCO`: the “activity change, negative = inhibition” value is 0.409%.

Take `NS(=O)(=O)c1cc(C2(O)NC(=O)c3ccccc32)ccc1Cl` (configuration not stated): the “activity change, negative = inhibition” value is 1.17%.

Turning to `O=C(O)CCC(=O)O`, the “activity change, negative = inhibition” value is 2.01%.

Turning to `CCOC(=O)[C@H](CCc1ccccc1)N[C@@H](C)C(=O)N1Cc2cc(OC)c(OC)cc2C[C@H]1C(=O)O`, the Potency result was “inactive”.

Turning to `CCCCCCCCCCCCCCCCN`, the “activity change, negative = inhibition” value was -3%.

Consider `CN(C/C=C/C#CC(C)(C)C)Cc1cccc2ccccc12`, for which the “activity change, negative = inhibition” value was -13.4%.

For `Nc1ccc(S(=O)(=O)c2ccc(N)cc2)cc1`, the “activity change, negative = inhibition” value was -2.42%.

For the origin of these results see PubChem BioAssay (NCATS).
